Only some compounds are listed: those with a hit (about 21% of all), similar ones and a draw of the others.
HCV inhibitor – inhibitors of hepatitis C virus infection; Huh7.5.1 HCVcc-Cre infection, luciferase reporter, 44 h; Potency, µM (series often up to 41.8 µM), inactives show top-dose activity change, negative = inhibition, usual class: inhibitors; actives 3.4% (n = 340,000); AID 651820; also: potency is read from the fitted curve at half-maximal effect; % is scaled to controls: 0 for no effect and ±100 for the full control effect
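Cells (1,000/well) were plated 4 h before compound, then infected with HCVcc-Cre virus (~0.5 moi). After 44 h further culture, infection was read as luciferase luminescence following a 15 min substrate incubation at room temperature.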
Shiga toxin inh – Shiga toxin inhibition; Vero cells, Shiga toxin protein synthesis inhibition reporter; inhibition, % at 38.7 µM; actives 9.2% (n = 290,000); AID 2315; in the data active = inhibition mostly above about 28%, no sharp cut-off; inactive = mostly below about 43%; also: 0% is about no effect
Pf growth 96h – P. falciparum growth inhibition at 96 hours. P. falciparum luciferase reporter growth, 96 h. Potency, µM (top dose mostly 28.7 µM), inactives show at the highest dose activity change, negative = inhibition, most hits filed as inhibitors. actives 6.9% (n = 320,000). AID 504834; also: potency is read from the fitted curve at half-maximal effect; % is scaled to controls: 0 for no effect and ±100 for the full control effect
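Compounds incubated with erythrocytes infected by luciferase-expressing P. falciparum (2% hematocrit, 0.05% parasitemia final) for 96 hours, 37 C in 5% CO2. Growth inhibition scored as decreased luciferase luminescence.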
Cycloheximide cs – counter-screen for Shiga toxin inhibitors: cycloheximide protein synthesis inhibition; cell reporter, cycloheximide protein synthesis inhibition counterscreen; max response, %; actives 12% (n = 300,000); AID 2314; in the data active = max response mostly above about 13%, no sharp cut-off; inactive = mostly below about 14%; also: read at 38.3 µM for the half of the compounds with a filed dose; 0% is about no effect
AMA1-RON2 inh – AMA1-RON2 (P. falciparum) interaction inhibition. actives 0.2% (n = 360,000). AID 720542. AlphaScreen AMA1-biotinylated RON2 peptide binding. Potency, µM (top dose mostly 58.2 µM), for inactives: top-dose activity change, negative = inhibition, actives largely listed as inhibitors;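 also: potency is read from the fitted curve at half-maximal effect; 0% = vehicle wells and -100% = peptide control; nearly all actives have a fitted effect of over 45% in size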
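AMA1 (3D7) with his tag at 25 nM final met compounds first, then biotinylated RON2 peptide at 25 nM; detection used donor plus acceptor beads, 10 µg/mL apiece, read by AlphaScreen after 30 min at room temperature.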
Pf growth 48h – inhibits P. falciparum growth in the first generation, 48 h | P. falciparum luciferase growth in erythrocytes, 48 h | Potency, µM (series often up to 28.7 µM), without a hit: top-dose activity change, negative = inhibition, hits mostly inhibitors | actives 5.9% (n = 310,000) | AID 504832; also: potency is read from the fitted curve at half-maximal effect; % is scaled to controls: 0 for no effect and ±100 for the full control effect
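Growth was read as firefly luciferase luminescence after a 48 h, 37 C, 5% CO2 exposure of compounds to reporter-bearing P. falciparum cultures (0.1% parasitemia, 2% hematocrit final) in Albumax-supplemented RPMI 1640.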
The depositor's hits bear a star; i = inactive; u = inconclusive; x = not tested or not shown; [ ] = remark or other dose. Unless noted, calls follow the shape of the dose curve; as a rule, active = well fitted curve in the direction sought with a large enough effect; inconclusive = small, poorly fitted or top-dose-only effect, or another doubt; inactive = no such curve, though single readings can be large; an effect the other way counts as inactive or inconclusive.

SMILES | HCV inhibitor | Shiga toxin inh | Pf growth 96h | Cycloheximide cs | AMA1-RON2 inh | Pf growth 48h
CC(C)Cn1nc(NC(=O)c2cccs2)c2cc3ccccc3nc21 | 8.9µM* | 29 | u | 18 | 159% | u
O=C(NCC1CCCO1)C1CC(=O)N(c2ccccc2)C1 (centres undefined) | 14% | -4 | -17% | -5 | 10% | u
CC1=CC(C)(C)N(S(=O)(=O)c2ccc(F)cc2)c2ccc(C)cc21 | u | -5 | 15µM* | -2 | 1% | x
O=C(O)c1cc2c(ccc3ccccc32)oc1=O | x | -13 | 0% | -4 | x | x
O=C(Nc1cccc(NC(=O)c2ccco2)c1)c1cccc(Br)c1 | -28% | 86* | -13% | 21 | 4% | 0%
O=C(Cn1cc(C(F)(F)F)cc(Cl)c1=O)NCc1ccc(F)cc1 | 17% | 87* | 56% | 23 | 7% | 72%
O=C(Nc1ccc2c(c1)nc1n2CCOC1)C1CCCCC1 | 7% | 81* | 199% | 29* | 2% | 90%
Cc1cc2oc3c(c(=O)c2cc1C)C(c1cccc(Br)c1)N(Cc1ccco1)C3=O (centres undefined) | 9% | 22 | u | -5 | -1% | u
COC(=O)c1ccc(CNC(=O)Cn2cnc3c(SC)nc(N)nc32)cc1 | u | x | x | x | 5% | x
CCn1c(C)nc2cc(C(=O)NNC(=S)NC(=O)c3ccc(OC)cc3)ccc21 | u | -5 | 1% | -4 | 70% | 0%
Cc1cccc(NC(=O)CSc2n[nH]c(-c3ccncc3)n2)c1C | 10% | 10 | 50% | -3 | -5% | -1%
O=C(CSc1nnc2c(n1)[nH]c1ccccc12)Nc1cccc(S(=O)(=O)N2CCOCC2)c1 | u | -3 | 15µM* | -3 | 1% | u
CCn1c(SCC(N)=O)nnc1-c1ccc2[nH]c(C)c(C)c2c1 | u | -11 | 12% | -2 | -7% | 10%
CC(=O)Nc1ccc(S(=O)(=O)NCC2CCC(C(=O)NCc3ccccc3)CC2)cc1 (centres undefined) | -1% | -8 | -28% | -1 | 1% | 3%
O=C(NC1CCOC1)c1cc(COc2cccc(C(F)(F)F)c2)on1 (centres undefined) | u | 66* | u | 41* | 6% | -24%
Cc1[nH]c2ccc(F)cc2c(=O)c1SC(F)(F)C(F)F | u | 1 | -15% | 1 | 13% | 13µM*
CCCS(=O)(=O)NC(=O)C1(C)CCN(C(=O)c2cc(F)cc(F)c2)C1 (centres undefined) | x | x | x | x | 2% | x
Cc1ccc(/C=N/Nc2nc(N3CCCCC3)nc(N3CCCCC3)n2)o1 | u | -6 | -53% | -2 | 25% | -24%
CCCCOc1ccc(C(=O)NNC(=O)C2C3CCC(C3)C2C(=O)O)cc1 (centres undefined) | -3% | 72* | 0% | 40* | 98% | 1%
COc1ccccc1C(=O)NC(=O)COC(=O)c1cccc(NC(C)=O)c1 | 9% | 10 | 15% | 28* | -14% | 6%
COc1ccc(-c2nc(CN(C)C(C)c3ccon3)c(C)o2)c(C)c1C (centres undefined) | 10µM* | 13 | 22% | 7 | -18% | u
CC(O)CN(C)C (centres undefined) | x | x | -14% | x | x | -10%
CN(CC(=O)Nc1ccccc1Br)C(=O)CCC1CCCC1 | 13% | 45* | u | 57* | -2% | 15%
CCOCCCNC(=O)c1cc2c(s1)-c1ccccc1SC2 | -7% | 63* | 5.2µM* | 16 | -5% | 2.6µM*
Cc1cc(NS(=O)(=O)c2c(C(=O)N3CCOCC3)c(C)n(C)c2C)ccc1Br | 10% | -5 | 52% | -6 | -6% | -7%
SMILES | HCV inhibitor | Shiga toxin inh | Pf growth 96h | Cycloheximide cs | AMA1-RON2 inh | Pf growth 48h
COc1ccc(NC(=O)CN(C)Cc2cccs2)cc1Cl | -19% | 21 | -28% | 12 | 13% | u
CCc1nc(SCC(=O)c2ccccc2)c2ccccc2n1 | u | -11 | u | -6 | 0% | u
COc1ccc(CN2CCN(C(=O)CC(C)C)CC2)c2ccccc12 | -9% | -19 | x | 2 | -12% | -25%
COc1ccc(C(=O)NC(=S)SCC(=O)O)cc1 | 14% | 26* | -2% | 15* | 0% | 39%
CCn1nc(C)c(/C=N/NC(=O)c2c[nH]c3ccccc23)c1C | 14% | 40* | 17% | 50* | 11% | 57%
O=C(NC(NC(=S)Nc1ccc(Cl)cc1Cl)C(Cl)(Cl)Cl)c1cccc([N+](=O)[O-])c1 (centres undefined) | u | 9 | u | -1 | 9% | 1.7µM*
COCCn1c(SCC(=O)Nc2ccc3c(c2)OCCO3)nc2c(c1=O)SC(C)C2 (centres undefined) | -14% | 30* | u | 23* | 2% | 7%
Cc1ccc(-c2cc(C(=O)O)c3cc(Br)ccc3n2)o1 | 19% | 13 | 2% | 7 | -1% | 16%
CC(=O)c1cccc(NC(=O)C2C3C=CC(C3)C2C(=O)O)c1 (centres undefined) | 6% | 11 | 23% | 2 | 3% | 19%
O=c1[nH]c(COc2ccc(Br)cc2Cl)nc2ccccc12 | -9% | 104* | -18% | 37* | 10% | 31%
COC(=O)c1ccc(S(=O)(=O)N2CCc3ccccc32)cc1 | -15% | 21 | 9.3µM* | 7 | 2% | 2%
CC(C)(O)c1[nH]c2cc(C(F)(F)F)ccc2c1C(C)(C)O | -28% | 37* | 22% | 9 | -4% | 43%
COCCN(CCOC)C(=O)c1cc2c(=O)n3ccccc3nc2s1 | u | 23 | 3% | 34* | 16% | 34%
CCCS(=O)(=O)NC(=O)C1(C)CCN(C(=O)c2ccc(C#N)cc2)C1 (centres undefined) | x | x | x | x | 9% | x
C[C@@]12CC(=O)NC1N(C(=O)c1cccc(C(F)(F)F)c1)C(c1ccccc1OC(=O)c1cccc(C(F)(F)F)c1)C2 (some centres undefined) | 27% | -4 | 9.3µM* | -2 | 7% | x
COc1ccc(C=NNc2ccc([N+](=O)[O-])cn2)cc1 | 30% | x | x | x | 10% | x
O=C(NCCn1cccn1)C1CCC(=O)N(CCc2ccc(Cl)cc2)C1 (centres undefined) | 19% | -4 | 0% | -1 | 12% | 4%
O=C(Nc1ccc2c(c1)C(=O)c1ccccc1-2)c1ccccc1 | -16% | x | x | x | -17% | x
Cc1cccc(NC(=O)CCN2CCCC(C)C2)c1 (centres undefined) | -5% | -17 | -7% | -3 | 17% | 24%
Cc1cc(-c2ccccc2)nc(N(C)NC(=O)c2cccc(C(F)(F)F)c2)c1S(C)(=O)=O | -4% | 8 | 3.7µM* | -2 | -1% | x
Cc1cccc(N2CCN(C(=O)c3ccc4nc(-c5ccco5)c(-c5ccco5)nc4c3)CC2C)c1 (centres undefined) | 10µM* | -3 | u | 0 | u | u

Screening results deposited in PubChem BioAssay by National Center for Advancing Translational Sciences (NCATS).
